# Assay results: ChEMBL document CHEMBL4513216, “Probing the Open Global Health Chemical Diversity Library for Multistage-Active Starting Points for Next-Generation Antimalarials” (ACS Infect Dis, 2020)
# Screen size: about 69,000 compounds; about 8,600 (12%) showed an effect of 50% or more. The sample as a whole holds a higher share of strong results than the screen did.
# Test system: Plasmodium berghei
# Assay: Screen against P. berghei liver stage (PbLuc), transformed with Luciferase, at 10uM
# Assay type: functional, HepG2
# Settings: tested at 10 uM
row,Structure (SMILES),INHIBITION
1,O=C(Cc1ccccc1)NCCNC(=O)c1scnc1Cl,46.2%
2,COc1cc(N2CCCn3cnc(COC(C)C)c3C2)ncn1,48.2%
3,O=C(c1cocn1)N1CCC2(CC1)COC(COCc1ccccn1)C2 (stereo unspecified),8.03%
4,Cc1cccc(CN2C(=O)CC[C@@H]3[C@H]2CCN3Cc2nccn2C)n1,40.4%
5,Cc1cc(CN2Cc3ccccc3CC2c2nnc(C)o2)on1 (stereo unspecified),-8.3%
6,CC(C)N1CCc2c(C#N)c(NCc3ccco3)n3cnnc3c2C1,37.1%
7,c1cnc(-c2nc(CN3CCCC3Cn3cncn3)cs2)nc1 (stereo unspecified),27.6%
8,O=S(=O)(C1CC1)N1CCOCC2(CCN(c3ccccn3)C2)C1 (stereo unspecified),-26.1%
9,CN1CCc2[nH]nc(C(=O)N3CCC4(CN(C)C(=O)O4)C3)c2C1 (stereo unspecified),48.9%
10,Cc1nc(C(C)C)sc1C(C)N(C)C(=O)c1ccc(=O)n(C)n1 (stereo unspecified),-19.7%
11,Cc1cccc(CN2CCc3ncnc(Oc4cccnc4)c3CC2)n1,18.5%
12,COC1(CNC(=O)c2cccc(C#N)c2)CCSC1 (stereo unspecified),8.7%
13,COc1ccc(CN2CCn3cc(CNC(=O)C4CCC4)nc3C2)cc1,19.5%
14,Cc1noc(C(C)N2CCc3[nH]c4ccc(Cl)cc4c3C2)n1 (stereo unspecified),28.7%
15,CCCN(CC)C(=O)c1ncn2c1CN(C)S(=O)(=O)c1ccccc1-2,-49.7%
16,COc1ccc(Cl)cc1C(=O)NCCNc1cnccn1,-21.8%
17,C1CCC(c2nnc3sc(C4CCCO4)nn23)C1 (stereo unspecified),49.4%
18,Cc1nn(C)c(C)c1-c1ccc(=O)n(C(C)C(=O)NC2CCCC2)n1 (stereo unspecified),35.05%
19,c1ccc2nc(N3CCCC3)c(NCc3nnc4n3CCC4)nc2c1,16.1%
20,COCc1ncn2c1CN(C(=O)Nc1ccccc1)CC2,-22.1%
21,CCc1nn(C)c2[nH]nc(NC(=O)c3ccccc3COC)c12,33.7%
22,CN1C(Cn2cccn2)C[C@@H]2CN(Cc3cnn(C)c3)CC[C@@H]21 (stereo partly specified),-10.3%
23,Cc1ccc2c(c1)OC(C)CN2C(=O)Cc1ccc(C)nc1 (stereo unspecified),59.1%
24,CN(C(=O)CN1CCC(NC(=O)c2cccs2)CC1)c1ccccc1,16.9%
25,NC(=O)c1ccc2c(c1)nc1n2CCN(Cc2ccccc2)C1,16.6%
26,O=C(N1CCCC1)N1CCC2(CC1)C(=O)N(CC1CC1)c1ccccc12,23.5%

row,Structure (SMILES),INHIBITION
1,CS(=O)(=O)CCSc1nnc(Cc2ccccc2F)o1,52.6%
2,Cc1ccoc1CNCc1nnc2n1CC(C(F)(F)F)CC2 (stereo unspecified),52.6%
3,CCC(CO)N(Cc1ccc(F)cc1)Cc1c(C)nn(C)c1Cl (stereo unspecified),-8.66%
4,CCc1nccn1CC(=O)N1C[C@@H]2CC[C@H]1CN(S(=O)(=O)N(C)C)C2,17%
5,COC(C(=O)N1CCCN(Cc2cscn2)CC1)c1ccccc1 (stereo unspecified),54.3%
6,Cc1ncc(C(=O)N2CCC(C(=O)NC3CCCC3)C2)c(C)n1 (stereo unspecified),19.3%
7,CN(c1ncccc1CNC(=O)c1cscn1)C1CCCCC1,26%
8,O=C1CN(Cc2cnc3c(-c4ccccc4)cnn3c2)CCCN1,75.1%
9,CCc1noc(C(C)N2CCC(C)CC2)n1 (stereo unspecified),2.97%
10,COc1ccc(CCCC(=O)NCc2c(C)noc2C)cc1F,29.3%
11,CCC(=O)N1CCC(c2ncncc2C)CC1,21.1%
12,O=C(NC1COC2(CCN(CC3CCC3)CC2)C1)c1ccccn1 (stereo unspecified),-7.59%
13,CS(=O)(=O)NCCN1CCSCC1c1ccc(Cl)cc1 (stereo unspecified),-3.39%
14,CCC[C@H]1CN(Cc2ccccc2C#N)C[C@@H]1NS(C)(=O)=O,49.3%
15,CCOCC1CN(Cc2ccc(OC)cc2)Cc2nn(CC3CC3)cc21 (stereo unspecified),33%
16,Cc1cc(CN2CCC(N(C)Cc3noc(C4CC4)n3)C2)no1 (stereo unspecified),33.3%
17,Cn1ccc(C(=O)N2CCN(CC(O)C(C)(C)C)CC2)cc1=O (stereo unspecified),25.6%
18,CS(=O)(=O)N[C@@H]1CCO[C@]2(CCN(CC3CCOCC3)C2)C1,-33.9%
19,CCn1ncc(-c2cc(C(F)F)nc3sc(C(N)=O)c(N)c23)c1C,64.8%
20,Cc1n[nH]cc1CNc1ccc2c(c1)CN(C(=O)OC(C)(C)C)CC2,80.1%
21,CC(=O)Nc1ccc(CNCc2ccc(CS(C)(=O)=O)cc2)cc1,38%
22,O=C(NCCCO)C1(CC2CC(c3ccc(F)cc3)=NO2)CCOCC1 (stereo unspecified),36%
23,CN1Cc2ccccc2CC2(CCN(CCO)CC2)C1=O,-9.23%
24,O=S(=O)(c1cccnc1)N1CCN(CC(O)c2cccs2)CC1 (stereo unspecified),-7.28%
25,c1ccc(-c2cnn3cc(CN4CCC5(CCO5)CC4)cnc23)cc1,87.4%
